Screening data (PubChem)
PTHR1 ag – qHTS for PTHR1 Agonists: Primary Screen. Parathyroid hormone/parathyroid hormone-related peptide receptor (Homo sapiens), Q03431. HEK293 GP2 PTHR1 cells, GloSensor cAMP luminescence, 1 h. Potency, µM (series often up to 115 µM), for inactives: at the highest dose activation, actives largely listed as activators. 410,000 tested, 0.075% active; further: potency means the concentration at half of the fitted maximal effect; nearly all actives have a fitted effect of over 55% in size
Target sequence (Q03431 whole entry, looked up): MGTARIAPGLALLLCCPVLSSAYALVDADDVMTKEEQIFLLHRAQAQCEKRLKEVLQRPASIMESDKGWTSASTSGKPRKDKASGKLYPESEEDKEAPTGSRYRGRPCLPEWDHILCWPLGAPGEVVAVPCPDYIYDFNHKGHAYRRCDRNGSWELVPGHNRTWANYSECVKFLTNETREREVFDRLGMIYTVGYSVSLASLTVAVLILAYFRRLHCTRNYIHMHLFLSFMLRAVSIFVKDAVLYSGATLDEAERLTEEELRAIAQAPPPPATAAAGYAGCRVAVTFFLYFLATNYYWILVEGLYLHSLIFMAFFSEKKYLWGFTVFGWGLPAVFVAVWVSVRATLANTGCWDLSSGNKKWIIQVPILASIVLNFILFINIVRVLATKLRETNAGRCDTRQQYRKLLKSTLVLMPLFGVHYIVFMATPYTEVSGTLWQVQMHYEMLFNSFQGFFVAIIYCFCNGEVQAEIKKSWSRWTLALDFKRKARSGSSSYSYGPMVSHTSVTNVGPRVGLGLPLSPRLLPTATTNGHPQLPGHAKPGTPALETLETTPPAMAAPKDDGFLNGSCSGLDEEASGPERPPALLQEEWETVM
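HEK-293-derived GP2 cells expressing PTHR1 and a GloSensor cAMP reporter, 3,000/well, plated overnight, given luciferin plus IBMX (each 0.5 mM as added) for 1 h at 37 °C, then compound for 1 h at 37 °C. Luminescence was read after 15 min at room temperature.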
GLP1R inv ag – qHTS of GLP-1 Receptor Inverse Agonists (Inhibition Mode); 410,000 tested, 1.6% active; Potency, µM (highest dose often 38.3 µM), without a hit: at the highest dose activity change, negative = inhibition, hits mostly inhibitors; HEK293 GLP-1R CRE-luciferase, luminescence, 24 h; GLP-1R form is constitutively active; AID 624417, 2012; Glucagon-like peptide 1 receptor (Homo sapiens), P43220; further: potency means the concentration at half of the fitted maximal effect; on the % scale 0 is the no-effect control and ±100 the full control effect; nearly all actives have a fitted effect of over 55% in size
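Seeding at 200 cells/uL, 12 h culture, 24 hr compound treatment, then luciferase reagent and a luminescence read; cells are HEK293 stably expressing a constitutively active GLP-1R plus cAMP-responsive luciferase.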
GLP1R cytotox – qHTS of GLP-1 Receptor Inverse Agonists: Cytotox Screen; 410,000 tested, 0.13% active; HEK293 cAMP-luciferase reporter cells, luminescence, 24 h; Potency, µM (doses to about 38.3 µM), without a hit: top-dose activity change, negative = inhibition, hits mostly inhibitors; AID 624418, 2012;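 further: loss of luciferase light is scored as toxicity; potency means the concentration at half of the fitted maximal effect; on the % scale 0 is the no-effect control and ±100 the full control effect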
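Seeding density was 200 cells/uL; after overnight-length (12 h) culture, 23 nL compounds went on for 24 h at 37 °C. Readout used a luciferase detection reagent, luminescence taken after 12 min at room temperature.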
GLP-1R agonist – qHTS of GLP-1 Receptor Agonists; Glucagon-like peptide 1 receptor (Homo sapiens), P43220; HEK293 GLP-1R CRE-luciferase, luminescence, 4-6 h; cells express a hypersensitive GLP-1R form; Potency, µM (top dose mostly 45.6 µM), inactives show at the top dose activation, actives largely listed as activators; 380,000 tested, 0.007% active; AID 624172, 2012; further: potency means the concentration at half of the fitted maximal effect; % of control where 0% means no effect
Pin1 inhibitor – qHTS Assay to Find Inhibitors of Pin1; Peptidyl-prolyl cis-trans isomerase NIMA-interacting 1 (Homo sapiens), Q13526; Pin1 FP peptide displacement, HiFluor488, 10 min; Potency, µM (top dose mostly 115 µM), without a hit: top-dose activity, negative = inhibition, hits mostly inhibitors; 390,000 tested, 0.009% active; AID 504891, 2011; active means well fitted inhibition curve with a large enough effect in the polarisation, with a control signal flat, not every such curve was filed as active; inconclusive means small, poorly fitted or top-dose-only effect, or effect the other way, or a change in a side signal; inactive means no such curve, though single readings can be large or run the other way; the % refers to the polarisation; further: potency means the concentration at half of the fitted maximal effect; on the % scale 0 is the no-effect control and ±100 the full control effect
miR-21 reporter – qHTS Assay for Modulators of miRNAs and/orActivators of miR-21; HeLa miR-21 FLuc reporter, luciferase, 48 h; Potency, µM (top dose mostly 38.3 µM), inactives show top-dose activity change, positive = activation, hits mostly activators; 340,000 tested, under 10 active;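 further: % of control where 0% means no effect; miR-21 action dims this reporter so a rising signal means less miR-21 action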
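HeLa cells endogenously expressing miR-21, stably carrying CMV-driven firefly luciferase with a downstream miR-21 binding site, 2000 cells/well. Titrations up to approximately 40 uM, 48 hours; luciferase luminescence read.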
* hit, by the source's call; i = inactive; ? = inconclusive; / = no result shown; [ ] = another dose, or the depositor's remark. Sampled rows, rich in hits. Any-hit rate of the full collection: about 1.7%. Unless noted, the call rests on the fitted dose curve; in most records, active means well fitted curve in the direction sought with a large enough effect; inconclusive means small, poorly fitted or top-dose-only effect, or another doubt; inactive means no such curve, though single readings can be large; an effect the other way counts as inactive or inconclusive.

SMILES	PTHR1 ag	GLP1R inv ag	GLP1R cytotox	GLP-1R agonist	Pin1 inhibitor	miR-21 reporter
CC1CC(C)CN(c2oc(-c3ccc(OCc4ccccc4Cl)cc3)nc2C#N)C1 (stereo not given)	/	/	/	/	5%	/
Cc1cccc(C(=O)Oc2ccc(/C=N/NC(=O)c3cc(O)cc(O)c3)cc2)c1	-43%	10µM*	-12%	-34%	?	-10%
OCCN1CCN(CC(O)COC(c2ccc(F)cc2)c2ccc(F)cc2)CC1 (stereo not given)	i	3.5µM*	-16%	5%	1%	-6%
O=C1c2ccccc2CCCC12N=NCC2c1cccc2ccccc12 (stereo not given)	i	7.1µM*	13%	0%	1%	-1%
CCOC(=O)c1cnc2cc(C(F)(F)F)ccc2c1Nc1ccc(F)cc1F	-15%	5%	1%	/	-2%	-13%
NCCCC[C@H]1NC(=O)[C@H](CCC(=O)O)NC(=O)c2cc([N+](=O)[O-])cc(I)c2OCC[C@@H](C(N)=O)NC1=O	-7%	7%	-23%	-5%	14µM*	-5%
O=C(O)c1cc(O)c2c(c1)[C@H]([C@H]1c3cc(C(=O)O)cc(O)c3C(=O)c3c(O[C@@H]4OC(CO)C(O)C(O)C4O)cccc31)c1cccc(O[C@@H]3OC(CO)C(O)C(O)C3O)c1C2=O (stereo not given in full)	/	/	/	-1%	/	/
COc1ccccc1C(=O)O/N=C1/CCCc2c1ccc(OC)c2[N+](=O)[O-]	i	3%	4%	7%	6%	-6%
Fc1ccc(/C=N/NC(=S)NCCc2ccccc2)cc1F	-5%	?	13µM*	23%	-6%	-3%
CCCCNc1ccc(C(F)(F)F)cc1S(=O)(=O)NCCc1ccc(F)cc1	-37%	?	4%	-1%	-1%	/
Cn1c(/C=C/c2ccc(Br)cc2)c([N+](=O)[O-])c(=O)n(C)c1=O	-42%	4.5µM*	?	0%	1%	23%
CCc1ccc(CN(C)C(=O)c2cc(COc3c(F)cccc3F)on2)cc1	-27%	?	-1%	9%	-4%	-17%
C=CCn1c(Sc2ncc([N+](=O)[O-])s2)n[nH]c1=O	-37%	?	8.9µM*	-8%	-15%	?
Cc1ccc(Cn2c(C3CCCN3c3nc(C)cs3)nc3cc(C(F)(F)F)ccc32)cc1 (stereo not given)	i	10µM*	-27%	0%	20%	16%
CC(C)CC1NC(=S)N(Cc2ccccc2)C1=O (stereo not given)	-51%	2.8µM*	-22%	-2%	-1%	?
CC(NC(=O)c1ccc(Br)cc1)c1ccc2c(c1)CCCC2 (stereo not given)	-37%	10µM*	-2%	2%	25%	-10%
CCOC(=O)C1=CN(Cc2ccco2)S(=O)(=O)N(C)C1c1ccc(C(F)(F)F)cc1 (stereo not given)	-6%	?	1%	10%	14%	/
Cc1ccc(C(=O)NCC(c2ccco2)N2CCc3ccccc3C2)cc1 (stereo not given)	-13%	?	11%	1%	0%	/
CC1(C)C(=O)N(CC(=O)Nc2ccc(OC(F)(F)F)cc2)c2ccccc21	-47%	?	-11%	/	-7%	-2%
CN(Cc1cccc2ccccc12)C(=O)c1cc(COc2c(F)cccc2F)on1	i	10µM*	-18%	10%	8%	-7%
CCOC(=O)c1c(C)nc2sc(C(=O)Nc3ccc(C(C)=O)cc3)c(N)c2c1-c1ccc(OC)cc1	0%[57.5 µM]	8.9µM*	340%	4%	25%	16%
CC(C)CCCC(C)C1CC(=O)C2=C3CCC4CC(O)CCC4(C)C3CCC21C (stereo not given)	/	/	/	12%	/	/
